In the library only some 11% were active in any assay of this set; here they are far more common.
CBFb RUNX1 block – inhibitors of human CBF-beta and RUNX1 interaction; Q01196+Q13951; Potency, µM (titrated, usually from 59.8 µM), hits mostly inhibitors; AlphaScreen CBFb-His/RUNX1-biotin binding, biochemical; 230,000 tested, under 10 active; AID 1477
Target sequence (Q01196 whole entry, looked up): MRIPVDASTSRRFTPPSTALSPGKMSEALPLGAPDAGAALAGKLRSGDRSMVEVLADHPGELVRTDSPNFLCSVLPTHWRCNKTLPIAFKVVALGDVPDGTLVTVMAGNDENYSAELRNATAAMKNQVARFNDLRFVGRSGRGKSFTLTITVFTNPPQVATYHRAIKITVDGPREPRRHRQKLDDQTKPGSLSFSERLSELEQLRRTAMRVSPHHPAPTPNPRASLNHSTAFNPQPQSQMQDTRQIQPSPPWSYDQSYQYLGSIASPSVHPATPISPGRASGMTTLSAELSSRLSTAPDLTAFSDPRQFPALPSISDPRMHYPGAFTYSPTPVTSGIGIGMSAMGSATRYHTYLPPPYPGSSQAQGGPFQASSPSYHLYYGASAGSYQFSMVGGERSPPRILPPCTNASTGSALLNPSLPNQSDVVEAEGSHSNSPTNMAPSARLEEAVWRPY
Target sequence (Q13951 whole entry, looked up): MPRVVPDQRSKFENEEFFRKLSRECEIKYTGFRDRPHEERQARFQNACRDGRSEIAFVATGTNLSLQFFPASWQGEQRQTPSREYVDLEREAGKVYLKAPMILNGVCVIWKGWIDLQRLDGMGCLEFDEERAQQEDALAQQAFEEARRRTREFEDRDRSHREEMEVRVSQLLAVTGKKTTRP
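AlphaScreen binding: CBFb-His and RUNX1-biotin (30 nM each) preincubated 20 min, compound added for 15 min, then nickel and streptavidin beads for 90 min, all at room temperature. Disruption of the interaction by any mechanism counts as activity.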
HTT cytoprotect – cytoprotection in Huntington HTT-Q103 PC12 cell model. Potency, µM (highest dose often 56.4 µM), actives largely listed as activators. PC12 HTT-Q103 induced, cytoprotection, ATP luminescence, 40 h. actives 0.14% (n = 230,000); note: nearly all actives have a fitted effect of over 45% in size
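Stable PC12 Q103-GFP cells in serum-supplemented, phenol red-free DMEM; induction by tebufenozide at 100 nM final; compound dose series; cell viability quantified luminescently from ATP.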
HPGD inh – blocks human HPGD enzyme activity | purified HPGD, NADH fluorescence kinetic, PGE2 substrate | Potency, µM, actives largely listed as inhibitors | AID 894 | P15428 | actives 4.3% (n = 150,000); active = well fitted inhibition curve with a large enough effect, not every such curve was filed as active; inconclusive = small, poorly fitted or top-dose-only effect, or another doubt; inactive = no such curve, though single readings can be large or run the other way
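NADH formation kinetics: reaction with 30 uM PGE2 and 1 mM NAD+ (final), 20 nM enzyme, Tris-HCl pH 8 with Tween 20, after 15 min compound preincubation at room temperature. Fluorescence change, last versus first of five reads.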
HTT aggregate – reduces HttQ103-GFP aggregates in PC12 cells; PC12 HttQ103-GFP aggregates, Acumen cytometry, 40 h; Potency, µM (highest dose often 46.1 µM), usual class: inhibitors; actives 1.1% (n = 220,000); note: nearly all actives have a fitted effect of over 60% in size
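Ecdysone-promoter PC12 model expressing HTT exon 1 Q103 fused to GFP, induced by tebufenozide at 100 nM final. Compounds titrated; aggregates sized 1–25 µm scored on a 488 nm laser cytometer.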
ALDH1A1 inh – inhibitors of human aldehyde dehydrogenase 1A1. P00352. Purified ALDH1A1, NADH fluorescence, propionaldehyde substrate. Potency, µM (highest dose often 75.3 µM), most hits filed as inhibitors. actives 7.3% (n = 220,000). AID 1030; active = well fitted inhibition curve with a large enough effect, not every such curve was filed as active; inconclusive = small, poorly fitted or top-dose-only effect, or another doubt; inactive = no such curve, though single readings can be large or run the other way
PNC assembly inh – perinucleolar compartment assembly inhibition; PC3M PTB-GFP, PNC prevalence imaging, 16 h; active compounds read low; actives 3.1% (n = 140,000); activity change (PNC), negative = inhibition, % at 10 µM;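 active = readout at or below -70, meaning at least 70% loss of cells showing the perinucleolar compartment, a nuclear body marking cancer cells; inconclusive = readout between -30 and a set limit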
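PC3M cells stably expressing PTB-GFP, 750–1000 cells/well, treated 16 h at 37 °C with compound (23 nl of library stock), in duplicate. After paraformaldehyde fixation and Hoechst stain, imaged at 20x; PNC prevalence scored by image analysis.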
Hits are given with their value; – = inactive; ? = inconclusive; · = no result shown; [ ] = remark or other dose. Unless noted, calls come from the whole dose curve; as a rule, active = well fitted curve in the direction sought with a large enough effect; inconclusive = small, poorly fitted or top-dose-only effect, or another doubt; inactive = no such curve, though single readings can be large; an effect the other way counts as inactive or inconclusive.

SMILES | CBFb RUNX1 block | HTT cytoprotect | HPGD inh | HTT aggregate | ALDH1A1 inh | PNC assembly inh
COc1ccc(-c2nc3cc(NC(=S)NC(=O)Cc4ccccc4)ccc3o2)cc1 | – | –[10 µM] | – | – | 11µM | –
O=C(NCC1CCCO1)c1ccc(Cn2c(=S)[nH]c3ccccc3c2=O)cc1 (centres undefined) | – | – | · | – | – | ·
Cc1ccc(C(c2c(O)nc3n(c2=O)CCS3)c2c(O)nc3n(c2=O)CCS3)cc1 | – | –[10 µM] | – | – | ? | -81
O=S(=O)(c1cnc(Cl)c(Br)c1)N1CCN(c2ncccn2)CC1 | – | –[10 µM] | · | –[9.22 µM] | 0.355µM | ·
CC1C[C@@]2(NC(=O)NC2=O)C(C)CN1C (some centres undefined) | – | –[10 µM] | – | – | – | -100
O=C(CSc1nnc(C2CC2)n1Cc1ccco1)NCC(F)(F)F | – | – | · | – | 23.8µM | ·
Cn1c(=S)ccc2ccccc21 | – | –[10 µM] | · | – | 25.1µM | ·
CC(=O)Oc1ccc2oc(=O)c3c(c2c1)CCCN3C(=O)CN1CCOCC1 | – | – | · | – | ? | ·
O=C1CC(N2CCN(c3ccccc3Cl)CC2)C(=O)N1c1cccc(F)c1 (centres undefined) | – | –[0.074 µM] | – | – | 11.2µM | –
Cc1nn(Cc2ccc(Cl)cc2Cl)c(C)c1NC(=O)c1sc2ccccc2c1Cl | – | – | – | – | – | –
CCC(C)Sc1nc2c(c(=O)[nH]c(=O)n2C)n1CCc1ccccc1 (centres undefined) | – | –[10 µM] | – | – | ? | –
Cn1c(=S)n(C)c2ccccc21 | – | –[10 µM] | · | – | – | ·
CCOC(=O)c1ccc(-n2c(N)c(C(=O)NCc3ccco3)sc2=S)cc1 | – | – | 28.2µM | – | 17.8µM | –
COc1ccc(-c2cc(C(F)(F)F)n3nc(C(=O)NCc4ccco4)cc3n2)cc1 | – | – | ? | – | ? | -114
COc1ccc([C@@H]2CC(=O)c3c(O)cc(O[C@@H]4O[C@H](CO[C@@H]5O[C@@H](C)[C@H](O)[C@@H](O)[C@H]5O)[C@@H](O)[C@H](O)[C@H]4O)cc3O2)cc1 | – | · | · | · | · | ·
Cn1cccc1C(=O)N1CCC2(CC1)CCN(c1ccc(-c3ccccc3)cc1)CC2 | · | – | – | · | – | ·
Cc1nc(NC(=O)COC(=O)C(NC(=O)c2ccco2)C(C)C)c(Cl)cc1Cl (centres undefined) | – | – | – | – | 25.1µM | –
CC(C)c1nnc(SCC(=O)NCCC2=CCCCC2)n1N | – | – | 16µM | ? | 20µM | ?
O=C1C=C[C@@H](O)[C@@H]2[C@H]3C(=O)N(c4ccc(F)cc4F)C(=O)[C@@H]3CC[C@@H]12 | –[13.1 µM] | –[10 µM] | · | · | ? | ·
O=c1cc(N2CCc3ccccc32)[nH]c(=O)n1-c1ccc(Br)cc1 | – | –[10 µM] | 28.2µM | – | ? | –
O=C(N/N=C/c1cc(Br)ccc1O)C(=O)Nc1ccccc1OC(F)(F)C(F)F | – | – | – | 8.9µM | – | –
CCn1c(N)c(C(N)=O)sc1=S | – | –[10 µM] | ? | – | 8.91µM | –
O=C(NCC1CCCO1)c1cc(C(=O)C2CCCCC2)c[nH]1 (centres undefined) | – | – | · | – | – | ·
COc1ccc(-c2csc(NC(=O)C3CCCO3)n2)cc1 (centres undefined) | – | –[10 µM] | ? | – | 22µM | –
CCOc1ccc2nc(NC(=O)COC)sc2c1 | – | – | – | – | – | –
CCSc1nnc(-c2cccs2)o1 | – | –[10 µM] | – | – | – | –
O=C(NNC(=S)Nc1ccccc1)NNC(=S)Nc1ccccc1 | – | ? | · | –[9.22 µM] | ? | ·
COc1ccc2oc(=O)c(C(=O)C[n+]3cccc(C)c3)cc2c1 | – | –[10 µM] | · | –[9.22 µM] | 14.1µM | ·
O=C(c1cc([N+](=O)[O-])ccc1N1CCCC1)N1CCCCC1 | – | – | · | – | – | ·

Screening data (PubChem BioAssay)
